In the supplement of paper PMC11732987, “Enantioselective OTUD7B fragment discovery through chemoproteomics screening and high-throughput optimisation” (Communications Chemistry, 2025):

Legend:
Test in all cases: log2 ratio of Biotin-Ahx-Ub-VS probe labelling (fragment/DMSO); higher = less target engagement (more negative = stronger competition), active = hit call of the paper (q ≤ 0.05, log2 ratio ≤ -1)
Details in all cases: compound concentration: 200 uM; treatment time: 3 h
[1] = molecular target: USP34 (UniProt Q70CQ2)
Summary of the method: (§1)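 Global-median-normalised Spectronaut label-free quantities were compared by unpaired t-test, and values are average log2 ratios of fragment over vehicle. Only proteins with ≥2 unique peptides were used. HEK293T lysate (495 µg per sample) was treated in triplicate with fragment at 200 µM or vehicle for 3 h and then with Biotin-Ahx-Ub-VS at 0.5 µM final for 1 h. Labelled DUBs were then NeutrAvidin-enriched, digested with LysC and trypsin, and run by diaPASEF LC-MS/MS.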

[2] = molecular target: T1, USP36 (UniProt Q9P275)
T1 sequence (whole entry): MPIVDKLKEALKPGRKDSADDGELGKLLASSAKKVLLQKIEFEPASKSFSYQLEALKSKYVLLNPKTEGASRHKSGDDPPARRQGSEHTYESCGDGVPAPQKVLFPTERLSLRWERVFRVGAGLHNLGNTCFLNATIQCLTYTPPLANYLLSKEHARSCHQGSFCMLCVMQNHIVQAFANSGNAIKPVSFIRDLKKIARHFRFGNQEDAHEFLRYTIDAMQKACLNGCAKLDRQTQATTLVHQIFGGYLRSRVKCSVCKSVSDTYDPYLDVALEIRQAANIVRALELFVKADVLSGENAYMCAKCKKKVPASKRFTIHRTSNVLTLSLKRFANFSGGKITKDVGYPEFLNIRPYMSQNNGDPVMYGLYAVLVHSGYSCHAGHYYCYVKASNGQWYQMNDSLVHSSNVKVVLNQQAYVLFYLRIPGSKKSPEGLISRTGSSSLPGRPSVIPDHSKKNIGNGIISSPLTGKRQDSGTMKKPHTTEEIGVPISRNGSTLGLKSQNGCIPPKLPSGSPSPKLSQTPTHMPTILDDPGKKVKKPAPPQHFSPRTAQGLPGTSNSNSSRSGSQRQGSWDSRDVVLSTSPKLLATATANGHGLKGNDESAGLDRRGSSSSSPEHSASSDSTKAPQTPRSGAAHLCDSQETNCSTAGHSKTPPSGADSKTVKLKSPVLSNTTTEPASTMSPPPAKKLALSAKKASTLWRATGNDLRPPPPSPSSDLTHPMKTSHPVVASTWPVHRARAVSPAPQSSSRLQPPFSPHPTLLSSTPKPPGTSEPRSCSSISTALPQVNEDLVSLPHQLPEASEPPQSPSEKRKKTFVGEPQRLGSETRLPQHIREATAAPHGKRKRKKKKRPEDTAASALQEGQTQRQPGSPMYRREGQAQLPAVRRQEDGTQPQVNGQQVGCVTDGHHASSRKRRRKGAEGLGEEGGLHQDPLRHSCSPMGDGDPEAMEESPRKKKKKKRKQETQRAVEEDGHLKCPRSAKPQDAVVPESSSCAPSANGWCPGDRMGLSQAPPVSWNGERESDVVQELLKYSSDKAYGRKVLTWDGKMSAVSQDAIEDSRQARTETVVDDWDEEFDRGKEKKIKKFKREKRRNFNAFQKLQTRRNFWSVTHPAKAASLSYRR
Summary of the method: as §1

[3] = molecular target: T2, USP38 (UniProt Q8NB14)
T2 sequence (whole entry): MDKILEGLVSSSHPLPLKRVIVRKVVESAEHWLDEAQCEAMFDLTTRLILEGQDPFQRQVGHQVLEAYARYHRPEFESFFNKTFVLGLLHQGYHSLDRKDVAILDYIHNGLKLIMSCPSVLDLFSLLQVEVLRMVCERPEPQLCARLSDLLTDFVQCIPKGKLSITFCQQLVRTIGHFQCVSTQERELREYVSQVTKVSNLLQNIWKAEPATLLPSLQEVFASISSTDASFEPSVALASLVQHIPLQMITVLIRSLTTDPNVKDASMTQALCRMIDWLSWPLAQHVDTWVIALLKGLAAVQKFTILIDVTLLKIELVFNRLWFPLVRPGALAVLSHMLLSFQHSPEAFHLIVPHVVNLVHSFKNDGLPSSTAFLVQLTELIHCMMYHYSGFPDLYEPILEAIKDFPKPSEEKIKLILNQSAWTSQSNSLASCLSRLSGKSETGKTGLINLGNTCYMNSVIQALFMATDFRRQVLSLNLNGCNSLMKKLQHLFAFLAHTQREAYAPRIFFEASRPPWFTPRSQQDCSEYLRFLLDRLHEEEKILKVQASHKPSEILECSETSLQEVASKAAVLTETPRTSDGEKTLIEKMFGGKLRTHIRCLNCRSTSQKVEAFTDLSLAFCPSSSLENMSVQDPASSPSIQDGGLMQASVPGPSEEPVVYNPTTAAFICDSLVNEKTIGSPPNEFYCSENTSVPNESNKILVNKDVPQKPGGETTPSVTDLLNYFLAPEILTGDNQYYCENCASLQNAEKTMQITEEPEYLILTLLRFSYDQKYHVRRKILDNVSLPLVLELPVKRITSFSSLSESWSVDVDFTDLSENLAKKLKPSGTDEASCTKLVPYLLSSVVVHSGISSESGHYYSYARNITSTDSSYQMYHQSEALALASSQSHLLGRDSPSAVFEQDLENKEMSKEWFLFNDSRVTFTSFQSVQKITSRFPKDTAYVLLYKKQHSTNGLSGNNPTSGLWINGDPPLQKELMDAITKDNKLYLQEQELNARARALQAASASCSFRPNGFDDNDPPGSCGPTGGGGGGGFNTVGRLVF
Summary of the method: as §1

[4] = molecular target: T3, USP39 (UniProt Q53GS9)
T3 sequence (whole entry): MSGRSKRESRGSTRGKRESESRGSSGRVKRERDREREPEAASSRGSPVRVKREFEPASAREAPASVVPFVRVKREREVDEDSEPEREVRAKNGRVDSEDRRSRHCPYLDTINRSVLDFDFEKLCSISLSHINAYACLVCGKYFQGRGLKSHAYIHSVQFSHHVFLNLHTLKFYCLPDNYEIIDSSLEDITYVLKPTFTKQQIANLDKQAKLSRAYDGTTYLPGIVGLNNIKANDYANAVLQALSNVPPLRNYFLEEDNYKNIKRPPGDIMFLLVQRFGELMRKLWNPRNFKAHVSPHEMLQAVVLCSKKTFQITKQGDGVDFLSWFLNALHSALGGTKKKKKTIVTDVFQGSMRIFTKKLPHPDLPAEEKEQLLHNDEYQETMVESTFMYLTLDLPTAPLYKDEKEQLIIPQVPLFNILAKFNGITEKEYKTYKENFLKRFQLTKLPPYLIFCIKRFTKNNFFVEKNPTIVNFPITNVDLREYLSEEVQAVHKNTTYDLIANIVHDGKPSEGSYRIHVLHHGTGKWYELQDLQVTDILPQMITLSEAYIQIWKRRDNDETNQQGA
Summary of the method: as §1

[5] = molecular target: T4, USP4 (UniProt Q13107)
T4 sequence (whole entry): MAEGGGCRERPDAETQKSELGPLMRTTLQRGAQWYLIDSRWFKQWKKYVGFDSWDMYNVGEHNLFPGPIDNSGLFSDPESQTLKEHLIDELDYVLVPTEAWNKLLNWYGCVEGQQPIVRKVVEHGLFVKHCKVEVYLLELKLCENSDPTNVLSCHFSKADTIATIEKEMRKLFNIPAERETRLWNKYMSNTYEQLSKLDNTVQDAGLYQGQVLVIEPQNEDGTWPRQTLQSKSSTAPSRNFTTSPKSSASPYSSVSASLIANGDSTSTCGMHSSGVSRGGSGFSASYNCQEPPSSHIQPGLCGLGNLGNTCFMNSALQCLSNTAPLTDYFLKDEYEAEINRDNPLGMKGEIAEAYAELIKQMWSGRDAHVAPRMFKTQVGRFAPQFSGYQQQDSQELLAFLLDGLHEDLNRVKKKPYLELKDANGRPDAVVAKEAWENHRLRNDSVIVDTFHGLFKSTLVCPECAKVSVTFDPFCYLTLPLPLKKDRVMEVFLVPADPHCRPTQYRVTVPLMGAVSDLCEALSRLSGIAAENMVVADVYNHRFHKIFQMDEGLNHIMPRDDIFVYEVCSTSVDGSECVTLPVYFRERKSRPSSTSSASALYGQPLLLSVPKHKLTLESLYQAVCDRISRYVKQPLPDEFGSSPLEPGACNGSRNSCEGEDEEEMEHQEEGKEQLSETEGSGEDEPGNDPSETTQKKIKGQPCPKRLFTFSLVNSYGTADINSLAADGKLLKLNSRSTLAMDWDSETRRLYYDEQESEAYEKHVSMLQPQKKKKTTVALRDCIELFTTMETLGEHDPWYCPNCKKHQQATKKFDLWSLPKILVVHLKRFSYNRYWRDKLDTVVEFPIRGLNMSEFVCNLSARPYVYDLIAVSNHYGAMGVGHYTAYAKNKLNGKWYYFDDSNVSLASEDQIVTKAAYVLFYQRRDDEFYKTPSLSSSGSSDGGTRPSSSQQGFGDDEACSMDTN
Summary of the method: as §1

Measured: log2 ratio of Biotin-Ahx-Ub-VS probe labelling

Chain of USP34 (Q70CQ2 whole entry, the tested form may be a part): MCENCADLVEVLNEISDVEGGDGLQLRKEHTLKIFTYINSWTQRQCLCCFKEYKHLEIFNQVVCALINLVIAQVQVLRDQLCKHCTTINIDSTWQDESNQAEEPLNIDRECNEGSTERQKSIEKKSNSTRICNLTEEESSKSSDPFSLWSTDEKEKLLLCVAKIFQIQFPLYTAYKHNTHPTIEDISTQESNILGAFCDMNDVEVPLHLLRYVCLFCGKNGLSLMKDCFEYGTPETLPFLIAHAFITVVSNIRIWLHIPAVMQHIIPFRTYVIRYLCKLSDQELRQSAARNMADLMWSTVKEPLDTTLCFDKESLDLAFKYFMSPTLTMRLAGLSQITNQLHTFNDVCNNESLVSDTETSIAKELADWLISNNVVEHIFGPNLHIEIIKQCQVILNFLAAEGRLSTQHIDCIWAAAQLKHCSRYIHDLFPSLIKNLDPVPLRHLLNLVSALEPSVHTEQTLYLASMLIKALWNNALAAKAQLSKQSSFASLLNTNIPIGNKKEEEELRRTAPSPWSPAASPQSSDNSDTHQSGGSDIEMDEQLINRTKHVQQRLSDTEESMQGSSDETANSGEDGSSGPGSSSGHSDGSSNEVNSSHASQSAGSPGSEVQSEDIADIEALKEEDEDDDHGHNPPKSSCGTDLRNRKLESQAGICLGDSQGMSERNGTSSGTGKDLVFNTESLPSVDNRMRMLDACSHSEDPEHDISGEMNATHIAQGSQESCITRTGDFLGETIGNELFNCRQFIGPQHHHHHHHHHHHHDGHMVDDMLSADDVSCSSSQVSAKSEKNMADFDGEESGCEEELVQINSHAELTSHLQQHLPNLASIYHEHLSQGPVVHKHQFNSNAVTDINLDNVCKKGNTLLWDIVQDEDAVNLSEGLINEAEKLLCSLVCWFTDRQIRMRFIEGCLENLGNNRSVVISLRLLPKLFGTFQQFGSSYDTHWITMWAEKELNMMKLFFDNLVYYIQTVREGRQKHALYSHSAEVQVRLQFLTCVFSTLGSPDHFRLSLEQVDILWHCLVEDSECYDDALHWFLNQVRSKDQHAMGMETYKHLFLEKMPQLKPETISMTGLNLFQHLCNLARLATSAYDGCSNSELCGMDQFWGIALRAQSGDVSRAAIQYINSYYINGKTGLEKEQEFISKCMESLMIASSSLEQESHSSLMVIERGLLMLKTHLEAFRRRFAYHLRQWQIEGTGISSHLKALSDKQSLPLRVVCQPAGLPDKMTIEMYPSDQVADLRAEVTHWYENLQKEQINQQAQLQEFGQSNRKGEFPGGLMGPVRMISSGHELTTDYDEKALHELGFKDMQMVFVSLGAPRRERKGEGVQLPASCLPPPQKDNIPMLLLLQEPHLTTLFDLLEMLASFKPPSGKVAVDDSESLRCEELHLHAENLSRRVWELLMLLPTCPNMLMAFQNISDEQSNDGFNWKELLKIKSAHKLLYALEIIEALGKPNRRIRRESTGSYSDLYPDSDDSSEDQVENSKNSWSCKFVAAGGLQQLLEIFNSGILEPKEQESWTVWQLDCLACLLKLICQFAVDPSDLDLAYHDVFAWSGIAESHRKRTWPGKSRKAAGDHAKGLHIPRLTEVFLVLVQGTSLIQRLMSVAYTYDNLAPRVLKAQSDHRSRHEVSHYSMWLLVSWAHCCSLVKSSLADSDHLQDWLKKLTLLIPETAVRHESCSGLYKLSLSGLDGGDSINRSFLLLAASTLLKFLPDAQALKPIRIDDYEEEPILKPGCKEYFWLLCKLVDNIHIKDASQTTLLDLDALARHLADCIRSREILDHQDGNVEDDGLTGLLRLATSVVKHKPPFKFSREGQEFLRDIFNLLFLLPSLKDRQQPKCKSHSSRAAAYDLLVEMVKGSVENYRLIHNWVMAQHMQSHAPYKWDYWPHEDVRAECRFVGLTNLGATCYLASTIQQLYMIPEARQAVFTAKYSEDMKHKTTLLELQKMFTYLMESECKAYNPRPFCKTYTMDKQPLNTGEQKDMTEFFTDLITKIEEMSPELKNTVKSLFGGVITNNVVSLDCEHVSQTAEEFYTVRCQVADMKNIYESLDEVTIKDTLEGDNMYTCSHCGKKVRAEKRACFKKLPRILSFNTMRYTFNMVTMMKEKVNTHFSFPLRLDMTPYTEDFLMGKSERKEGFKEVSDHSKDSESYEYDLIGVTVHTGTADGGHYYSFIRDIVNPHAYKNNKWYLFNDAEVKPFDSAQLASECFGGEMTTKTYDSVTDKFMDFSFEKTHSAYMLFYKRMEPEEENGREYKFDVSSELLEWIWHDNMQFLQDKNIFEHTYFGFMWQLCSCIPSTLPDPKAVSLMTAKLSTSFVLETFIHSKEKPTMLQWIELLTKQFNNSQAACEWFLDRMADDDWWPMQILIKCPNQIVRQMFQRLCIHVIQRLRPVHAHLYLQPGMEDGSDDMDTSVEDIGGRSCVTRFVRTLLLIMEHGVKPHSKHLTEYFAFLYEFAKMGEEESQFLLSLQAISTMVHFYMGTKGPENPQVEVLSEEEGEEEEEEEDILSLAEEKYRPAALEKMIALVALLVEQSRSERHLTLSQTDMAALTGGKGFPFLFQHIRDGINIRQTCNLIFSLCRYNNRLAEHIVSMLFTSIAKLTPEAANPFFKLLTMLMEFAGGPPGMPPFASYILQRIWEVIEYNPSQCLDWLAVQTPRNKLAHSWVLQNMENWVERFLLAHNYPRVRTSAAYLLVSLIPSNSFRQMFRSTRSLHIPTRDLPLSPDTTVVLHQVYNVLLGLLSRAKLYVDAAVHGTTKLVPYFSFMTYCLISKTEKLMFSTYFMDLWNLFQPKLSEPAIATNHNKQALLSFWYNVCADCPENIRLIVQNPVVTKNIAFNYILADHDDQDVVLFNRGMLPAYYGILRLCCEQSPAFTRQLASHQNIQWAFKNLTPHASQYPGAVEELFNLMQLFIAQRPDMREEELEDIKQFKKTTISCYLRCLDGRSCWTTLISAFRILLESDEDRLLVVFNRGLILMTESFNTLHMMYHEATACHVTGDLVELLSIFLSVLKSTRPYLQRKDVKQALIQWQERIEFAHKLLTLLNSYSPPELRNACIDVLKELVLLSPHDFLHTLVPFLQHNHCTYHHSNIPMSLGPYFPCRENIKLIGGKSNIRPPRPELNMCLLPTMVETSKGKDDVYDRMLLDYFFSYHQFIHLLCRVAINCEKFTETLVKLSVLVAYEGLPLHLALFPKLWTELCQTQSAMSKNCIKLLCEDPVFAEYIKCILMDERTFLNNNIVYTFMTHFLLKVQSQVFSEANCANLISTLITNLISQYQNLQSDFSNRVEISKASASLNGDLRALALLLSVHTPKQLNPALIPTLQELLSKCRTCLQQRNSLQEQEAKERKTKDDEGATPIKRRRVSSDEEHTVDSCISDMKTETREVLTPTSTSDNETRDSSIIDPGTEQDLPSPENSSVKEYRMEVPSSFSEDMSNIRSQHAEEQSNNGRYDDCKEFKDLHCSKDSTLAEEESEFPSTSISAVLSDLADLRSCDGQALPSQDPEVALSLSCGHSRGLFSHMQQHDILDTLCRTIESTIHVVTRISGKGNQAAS

Cc1ncsc1CCNC(=O)CCl
inactive: [1] 0.121 | [2] -0.151 | [3] 0.14 | [4] -0.101 | [5] 0.244
